Measured values reported in paper PMC7826789 (International Journal of Molecular Sciences, 2021).

Legend:
Conditions in all cases: Compound Concentration (nM):1000
PAK1 = test system: PAK1
PAK2 = test system: PAK2
PAK3 = test system: PAK3
PAK4 = test system: PAK4
PAK6 = test system: PAK6
PAK7 = test system: PAK7
PCTK1 = test system: T1, PCTK1
T1 construct: gene CDK16

PCTK2 = test system: T2, PCTK2
T2 construct: gene CDK17

PCTK3 = test system: T3, PCTK3
T3 construct: gene CDK18

PDGFRA = test system: PDGFRA
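Also: KINOMEscan scanMAX binding as percent activity remaining versus control; lower means stronger binding.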

Structure (SMILES) | Percent Control (PAK1) [%] | Percent Control (PAK2) [%] | Percent Control (PAK3) [%] | Percent Control (PAK4) [%] | Percent Control (PAK6) [%] | Percent Control (PAK7) [%] | Percent Control (PCTK1) [%] | Percent Control (PCTK2) [%] | Percent Control (PCTK3) [%] | Percent Control (PDGFRA) [%]
COc1cc2ncnc(Nc3ccc4c(cnn4Cc4ccccc4)c3)c2cc1OC.Cl [GW282449A] | 100 | 100 | 30 | 100 | 100 | 100 | 100 | 100 | 100 | 83
Cl.O=S1CCN(Cc2ccc(-c3ccc4ncnc(Nc5ccc(OCc6ccccc6)c(F)c5)c4c3)o2)CC1 [GW576924A] | 100 | 100 | 78 | 100 | 100 | 100 | 100 | 100 | 100 | 84
COc1cc(N2CCN(C(C)C)CC2)ccc1Nc1nc(Nc2ccc(F)cc2C(=O)NC[C@@H](O)CO)c2cc[nH]c2n1 [GSK1392956A] | 100 | 100 | 100 | 100 | 89 | 67 | 82 | 100 | 100 | 91
NS(=O)(=O)c1ccc(N/N=C2\C(=O)Nc3ccc(Cl)cc32)cc1 [GW280670X] | 100 | 100 | 100 | 100 | 100 | 100 | 26 | 100 | 100 | 28
Cl.O=C(Nc1ccc(Oc2ccc3[nH]c(NC(=O)c4ccco4)nc3c2)cc1)Nc1cc(C(F)(F)F)ccc1F [GW683134A] | 100 | 100 | 5.6 | 100 | 92 | 100 | 100 | 100 | 100 | 11
O=C1Nc2ccc(C(=O)c3ccco3)cc2C1=Cc1cc(Cl)c(O)c(Cl)c1 [GW406108X] | 100 | 80 | 100 | 100 | 80 | 100 | 100 | 100 | 91 | 79
COc1ccc2cc(-c3c(-c4ccncc4)nc(-c4ccc(S(C)(=O)=O)cc4C)n3C)ccc2c1 [SB-633825] | 87 | 85 | 12 | 81 | 97 | 87 | 74 | 100 | 100 | 91
COc1cccc(-n2ncc3c(N/N=C/c4ccncc4)ncnc32)c1 [GW784752X] | 100 | 100 | 100 | 100 | 96 | 100 | 25 | 70 | 100 | 36
Cl.c1ccc(Cc2nc3ccc(Nc4ncnc5ccccc45)cc3[nH]2)cc1 [GR269666A] | 100 | 100 | 100 | 100 | 100 | 100 | 100 | 100 | 100 | 49
COc1cc2ncn(-c3cc(O[C@H](C)c4ccccc4Cl)c(C(N)=O)s3)c2cc1OC [GSK237701A] | 98 | 93 | 7.6 | 93 | 88 | 100 | 90 | 100 | 100 | 24
COc1cc(C=NNc2ncnc3c2cnn3-c2ccccc2)ccc1O [GW513184X] | 100 | 100 | 50 | 100 | 100 | 100 | 29 | 38 | 84 | 63
COc1ccc2c(-c3ccnc(Nc4cccc(OC(F)(F)F)c4)n3)cnn2n1 [GW810372X] | 100 | 100 | 100 | 100 | 96 | 100 | 100 | 100 | 99 | 87
NS(=O)(=O)c1ccc(Nc2ncc(-c3ccccc3)o2)cc1 [GW572399X] | 100 | 100 | 86 | 100 | 87 | 100 | 3.8 | 100 | 100 | 8.8
CN(C)CCNC(=O)Nc1ccc(N(C)c2ccnc(Nc3ccc(CS(C)(=O)=O)cc3)n2)cc1.Cl [GW830900A] | 99 | 79 | 2.1 | 71 | 90 | 71 | 100 | 100 | 100 | 2
COc1cc(/C=N/Nc2ncnc3[nH]ncc23)ccc1O [GW578748X] | 100 | 97 | 58 | 100 | 100 | 100 | 100 | 100 | 100 | 7.6
COc1ccc(COc2ccc(Cc3cnc(N)nc3N)cc2OC)cc1 [GW632580X] | 100 | 100 | 62 | 100 | 92 | 100 | 84 | 100 | 73 | 91
NS(=O)(=O)c1ccc(N/N=C2\C(=O)Nc3ccc(C(=O)NCCc4c[nH]cn4)cc32)cc1 [GW300660X] | 100 | 81 | 100 | 100 | 100 | 100 | 2.2 | 100 | 100 | 54
CCn1c(-c2nonc2N)nc2c(C#CC(C)(C)O)nc(OCCNC)cc21.Cl [GSK949675] | 100 | 52 | 100 | 75 | 60 | 46 | 82 | 100 | 100 | 100
COc1ccc2[nH]c3c4[nH]c5ccc(OC)cc5c4c4c(c3c2c1)C(=O)NC4=O [GW296115X] | 70 | 91 | 4.2 | 90 | 100 | 91 | 99 | 72 | 80 | 11
COc1ccccc1-c1cc(/C=C2\C(=O)Nc3ncc(Br)cc32)cc(Br)c1O [GW442130X] | 100 | 100 | 67 | 100 | 100 | 98 | 79 | 100 | 100 | 71

Structure (SMILES) | Percent Control (PAK1) [%] | Percent Control (PAK2) [%] | Percent Control (PAK3) [%] | Percent Control (PAK4) [%] | Percent Control (PAK6) [%] | Percent Control (PAK7) [%] | Percent Control (PCTK1) [%] | Percent Control (PCTK2) [%] | Percent Control (PCTK3) [%] | Percent Control (PDGFRA) [%]
CCS(=O)(=O)c1ccc(OC)c(Nc2ncc(-c3cccc(OC)c3)o2)c1 [GW580509X] | 100 | 100 | 100 | 100 | 96 | 100 | 100 | 100 | 100 | 69
CN(C)c1cc2c(Nc3ccc4c(cnn4Cc4ccccc4)c3)ncnc2cn1 [GW282974X] | 89 | 79 | 26 | 98 | 87 | 88 | 87 | 100 | 100 | 100
CC1=C(C(=O)Nc2ccc3[nH]ncc3c2)C(c2ccc(Cl)c(Cl)c2)CC(=O)N1 (stereo not shown) [GSK299115A] | 94 | 84 | 96 | 82 | 79 | 91 | 85 | 100 | 93 | 100
CN1CCN(C(=O)c2ccc(NC(=O)Nc3ccc(N(C)c4ccnc(Nc5ccc(CS(C)(=O)=O)cc5)n4)cc3)cc2)CC1.Cl [GW830263A] | 92 | 50 | 0 | 46 | 92 | 67 | 76 | 91 | 96 | 2
NS(=O)(=O)c1ccc(N/N=C2\C(=O)Nc3ccc(-c4cnco4)cc32)cc1 [GW276655] | 87 | 82 | 100 | 95 | 76 | 88 | 1.4 | 76 | 100 | 79
Cc1cc(O)cc(C)c1/C=C/c1cncc(C(N)=O)c1 [GW435821X] | 99 | 100 | 84 | 100 | 98 | 100 | 100 | 100 | 93 | 18
Cl.O=C(Nc1ccc(Oc2ccc3[nH]c(NC(=O)c4ccccc4)nc3c2)cc1)Nc1cc(C(F)(F)F)ccc1F [GW709042A] | 93 | 90 | 5.9 | 100 | 96 | 100 | 100 | 100 | 96 | 35
O=C(Nc1n[nH]c2nc(-c3ccc(O)cc3)c(Br)cc12)C1CC1 [SB-725317] | 89 | 60 | 71 | 100 | 100 | 100 | 24 | 62 | 77 | 29
Cl.O=C(O[C@H]1CN[C@H](C#Cc2cc3ncnc(Nc4ccc5c(cnn5Cc5ccccc5)c4)c3s2)C1)N1CCOCC1 [GSK200398A] | 100 | 100 | 63 | 100 | 100 | 89 | 83 | 96 | 100 | 83
C[C@@H](Oc1cc(-n2cnc3ccc(OC4CCN(C)CC4)cc32)sc1C(N)=O)c1ccccc1Cl [GSK579289A] | 100 | 84 | 0 | 100 | 75 | 74 | 94 | 94 | 86 | 54
NS(=O)(=O)c1ccc(N/N=C2\C(=O)Nc3ccc(C(=O)NCc4ccncc4)cc32)cc1 [GW300657X] | 100 | 100 | 63 | 100 | 81 | 87 | 0.2 | 22 | 68 | 27
C/C(Nc1ccc(S(N)(=O)=O)cc1)=C1/C(=O)Nc2ccccc21 [GW335962X] | 82 | 80 | 64 | 89 | 85 | 100 | 23 | 100 | 78 | 6.1
CC(C)COC(=O)c1ccc2c(c1)/C(=C/Nc1ccc(S(N)(=O)=O)cc1)C(=O)N2 [GW416981X] | 100 | 100 | 100 | 100 | 100 | 97 | 0.6 | 16 | 60 | 55
CCc1ccc(Oc2nccc(-c3c(-c4ccc(F)cc4)ncn3C3CCNCC3)n2)cc1 [SB-242719] | 100 | 100 | 71 | 100 | 82 | 98 | 87 | 100 | 94 | 100
CC1=C(C(=O)Nc2ccc3[nH]ncc3c2)C(c2ccc3ccccc3c2)CC(=O)N1 (stereo not shown) [GSK270822A] | 85 | 93 | 79 | 85 | 89 | 83 | 89 | 100 | 96 | 100
Nc1ncnc2occ(-c3ccc(NC(=O)Nc4cc(C(F)(F)F)ccc4F)cc3)c12 [GW770249X] | 100 | 100 | 31 | 100 | 100 | 100 | 82 | 29 | 31 | 1.4
CCS(=O)(=O)c1ccc(OC)c(Nc2ncc(-c3cccc(F)c3)o2)c1 [GW621970X] | 100 | 100 | 100 | 100 | 100 | 100 | 100 | 100 | 81 | 49
COC(=O)Nc1nc2ccc(Oc3ccc(NC(=O)Nc4cc(C(F)(F)F)ccc4F)cc3)cc2s1.Cl [GW693917A] | 100 | 100 | 43 | 100 | 82 | 91 | 74 | 72 | 78 | 11
COc1cc(C)c(N(C)C(=O)CN(C)C)cc1Nc1nc(Nc2cccc(F)c2C(N)=O)c2cc[nH]c2n1 [GSK2219385] | 100 | 74 | 100 | 100 | 96 | 82 | 79 | 100 | 100 | 100
COc1cccc(-c2c[nH]c3c(N/N=C/c4ccncc4)ncnc23)c1 [GW814408X] | 100 | 94 | 1.9 | 100 | 100 | 100 | 28 | 75 | 100 | 8.2
